# Assay outcomes (PubChem BioAssay)
# Rows were chosen to be rich in hits. Some 19% of all compounds tested hit in one or more screens of this group.
# HT1080-NT tox = qHTS for induction of synthetic lethality in tumor cells producing 2HG: qHTS for the HT-1080-NT fibrosarcoma cell line; HT-1080-NT fibrosarcoma viability, CellTiter-Glo ATP luminescence, 48 h; Potency, µM (highest dose often 46.1 µM), for the others: top-dose activity, negative = less viability, most hits filed as cytotoxic; actives 1.6% (n = 360,000);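 note: NT is the 2HG producing partner of a matched IDH1 knockdown line; potency is the fitted concentration of half-maximal effect; 0% = DMSO-treated cells and -100% = media-only wells without cells; nearly all actives have a fitted effect of over 55% in size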
#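 Viability of the 2HG-overproducing fibrosarcoma line after 48 hours of compound exposure at 37 degrees C was determined by luminescence with CellTiter-Glo, and concentration-effect curves were then fitted and categorized.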
# HT1080 IDH1KD tx = qHTS for induction of synthetic lethality in tumor cells producing 2HG: qHTS for the HT-1080-IDH1KD cell line. actives 2% (n = 360,000). HT-1080 IDH1 knockdown viability, ATP luminescence, 48 h. Potency, µM (series often up to 46.1 µM), for inactives: top-dose activity, negative = toxicity, hits mostly cytotoxic. AID 686971, 2013;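 note: potency is the fitted concentration of half-maximal effect; 0% = DMSO wells and -100% = cell-free medium wells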
#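 In this qHTS, HT-1080 cells depleted of IDH1 are exposed for 48 h at 37 °C to compound titrations. Toxicity is scored from CellTiter-Glo luminescence, with DMSO as full viability and medium alone as none.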
# IL-1B inflam inh = qHTS for Inhibitors of Inflammasome Signaling: IL-1-beta AlphaLISA Primary Screen; THP-1 LPS/ATP IL-1B secretion, AlphaLISA, 16 h; stronger effect = lower value; activity change, % at 57.5 µM; actives 4.7% (n = 360,000); in the data active = activity change below about -50%; inconclusive = mostly about -30% to -49%
#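 Secreted IL-1B measured by AlphaLISA bead assay after 16 h compound exposure of THP-1 cells; compounds (final up to 57.5 uM) added 1 h before LPS (250 ng/mL) and ATP (1.25 mM) stimulation; lower signal means less secretion.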
# TDP1 cell noCPT = qHTS for Inhibitors of human tyrosyl-DNA phosphodiesterase 1 (TDP1): qHTS in cells in absence of CPT; actives 15% (n = 420,000); Potency, µM (doses to about 46.2 µM), without a hit: top-dose activity change, negative = growth inhibition, actives largely listed as inhibitors; DT40 Tdp1-/- hTDP1 cells, no CPT, ATP luminescence, 48 h; note: potency is the fitted concentration of half-maximal effect; nearly all actives have a fitted effect of over 55% in size
#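 Compound effects on proliferation are scored in DT40 Tdp1-/-;hTDP1 cells in the absence of CPT. ATP levels (CellTiter-Glo luminescence) are recorded after a ≥48 hr, 37 °C incubation.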
# TDP1 cell CPT = qHTS for Inhibitors of human tyrosyl-DNA phosphodiesterase 1 (TDP1): qHTS in cells in presence of CPT; chicken DT40 Tdp1-/-;hTDP1 cells + 20 nM CPT, ATP luminescence, 48 h; Potency, µM (highest dose often 46.2 µM), for the others: top-dose activity change, negative = growth inhibition, hits mostly inhibitors; actives 12% (n = 420,000); AID 686979, 2013; note: potency is the fitted concentration of half-maximal effect; nearly all actives have a fitted effect of over 55% in size
#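 Cell growth measured by CellTiter-Glo luminescence after a minimum 48 h, 37 C compound exposure with 20 nM CPT in Tdp1-knockout DT40 cells stably expressing hTDP1, seeded 400/well; qHTS titration format.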
# uPA generation = qHTS for Inhibitors of Cell Surface uPA Generation. cell surface uPA generation assay, qHTS. Potency, µM (top dose mostly 38.3 µM), for the others: at the top dose activity change, negative = inhibition, hits mostly inhibitors. actives 0.31% (n = 330,000); active = well fitted inhibition curve with a large enough effect; inconclusive = small, poorly fitted or top-dose-only effect; inactive = no such curve, though single readings can be large or run the other way; tested in mouse RAW 264.7 cells; note: potency is the fitted concentration of half-maximal effect; nearly all actives have a fitted effect of over 55% in size
# * = called active by the depositor; ? = inconclusive; / = not tested or not shown; [ ] = another dose, or the depositor's remark. Unless noted, calls come from the whole dose curve; as a rule, active = well fitted curve in the direction sought with a large enough effect; inconclusive = small, poorly fitted or top-dose-only effect, or another doubt; inactive = no such curve, though single readings can be large; an effect the other way counts as inactive or inconclusive. Unless noted, % is set by controls: 0 for no effect and ±100 for the full control effect.
SMILES,HT1080-NT tox,HT1080 IDH1KD tx,IL-1B inflam inh,TDP1 cell noCPT,TDP1 cell CPT,uPA generation
COC(=O)N/N=C/c1cn(CCOc2ccccc2)c2ccccc12,-9%,-15%,?,?,0%,-3%
CCn1cc(C(=O)NCc2ccccc2)c(=O)c2cc(S(=O)(=O)N3CCOCC3)ccc21,/,/,/,-12%,-21%,/
CCOC(=O)c1ccc(NC(=O)CSc2nc3c(c(=O)n2C)SC(C)C3)cc1 (configuration not stated),3%,-3%,16,26µM*,18µM*,-22%
COc1ccc(-c2noc(N3CCC(C(=O)Nc4ccc(OC)cc4OC)CC3)n2)cc1,9%,5%,-14,?,?,2%
O=c1cc(-c2ccccc2)nc(Sc2ccc([N+](=O)[O-])cc2[N+](=O)[O-])[nH]1,-1%,-24%,-63*,?,?,-3%
C=CCN(c1ccccc1)S(=O)(=O)c1cccc(C(=O)Nc2ccncc2)c1,?,-16%,?,21µM*,23µM*,-3%
CCN1Cc2cc(OC)ccc2-c2ccccc2S1(=O)=O,-1%,-2%,-6,-20%,-10%,-18%
CCOC(=S)SCC(=O)Nc1nc(C)c(C)s1,?,-7%,-7,21µM*,16µM*,?
CCOC(=O)/C=C/c1ccc2c(c1)S(=O)(=O)N(Cc1ccc(OC)cc1)[C@H]2CC(=O)OCC,2%,-4%,-15,13µM*,21µM*,-9%
CC(=O)Nc1ccc(S(=O)(=O)Nc2nc(C)nc3sc4c(c23)CCC4)cc1,0%,1%,7,-8%,-1%,-9%
O=C(Cn1c(=O)oc2cc(S(=O)(=O)N3CCCCCC3)ccc21)Nc1cccc(C(F)(F)F)c1,/,/,/,9.2µM*,8.2µM*,/
CC(=O)Nc1ccc(NC(=O)c2cc3c(=O)n(Cc4cccnc4)ccc3nc2C)cc1,/,/,/,-20%,-5%,/
Cc1ccc(NC2=C(N3CCCCC3)C(=O)c3ccccc3C2=O)cc1,?,?,-68*,2.3µM*,2.6µM*,-2%
CC(C)CC(CO)N1CCN(C(=O)c2ccc(C(C)(C)C)cc2)CCC1=O (configuration not stated),12%,9%,14,?,?,-3%
CC1=CC[C@@]2(CO)COC(c3ccccc3O)C1C2 (some centres not stated),/,/,/,9%[9.04 µM],6%[9.04 µM],/
CCOC(=O)c1cccc(Nc2ccc3cc(S(=O)(=O)N4CCCCC4)ccc3n2)c1,/,/,/,21µM*,23µM*,/
CCc1ccc(OCC(=O)N(Cc2cccs2)C2CCS(=O)(=O)C2)cc1 (configuration not stated),0%,-5%,-6,?,-21%,0%
CCN(C(=O)CSc1nc2ccccc2n1CC(=O)NCc1ccc(OC)cc1)c1ccccc1,/,/,/,23µM*,?,/
Cc1ccc(Cc2c(-c3ccccc3)nc3cc(C)c(Br)c(C)n23)cc1,-10%,-3%,22,?,?,/
CC(C)N=C(NS(=O)(=O)NC(=O)c1ccccc1)c1ccccc1,?,2%,0,0%,-2%,-7%
CN(C(=O)c1c(O)c2ccccc2n(C)c1=O)c1ccccc1,/,/,/,-20%,14%,/
